The values that follow come from PMC7862700, “An all-to-all approach to the identification of sequence-specific readers for epigenetic DNA modifications on cytosine”.

Holding throughout (test): DAPPL (digital affinity profiling via proximity ligation, sequencing); 10 mM Tris-HCl pH 7.5, 50 mM NaCl, 1 mM DTT, 4% glycerol, room temperature, 30 min; GST-TFs on glutathione beads, 16-mer random dsDNA library, 0.1% formaldehyde crosslink after washing; high values mean tight binding
Common to all, as to conditions: protein: recombinant; tags: N-terminal GST; dsDNA, one strand shown

Assay [1] deals with T1, ERF (Homo sapiens, UniProt P50548 1-548).
T1 sequence: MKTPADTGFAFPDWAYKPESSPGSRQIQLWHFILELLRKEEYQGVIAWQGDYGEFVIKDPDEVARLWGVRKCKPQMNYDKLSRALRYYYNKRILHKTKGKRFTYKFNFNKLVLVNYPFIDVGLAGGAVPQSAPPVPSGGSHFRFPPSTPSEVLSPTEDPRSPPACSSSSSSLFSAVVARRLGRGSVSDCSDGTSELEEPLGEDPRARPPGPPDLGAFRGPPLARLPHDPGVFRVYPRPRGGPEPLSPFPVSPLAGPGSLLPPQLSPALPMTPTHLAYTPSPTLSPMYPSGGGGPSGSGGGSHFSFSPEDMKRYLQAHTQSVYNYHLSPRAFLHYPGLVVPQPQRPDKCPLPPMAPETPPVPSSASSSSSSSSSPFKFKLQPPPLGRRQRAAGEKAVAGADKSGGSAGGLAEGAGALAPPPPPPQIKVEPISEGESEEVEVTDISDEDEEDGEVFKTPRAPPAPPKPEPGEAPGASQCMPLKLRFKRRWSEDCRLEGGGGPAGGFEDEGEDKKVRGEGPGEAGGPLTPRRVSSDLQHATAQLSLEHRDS
In outline:
(§1)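 Human transcription factors carrying a GST fusion were produced in yeast, bound to glutathione beads, tagged with DNA barcodes and pooled together with a tag-only sample. Each pool was held with 200 nmole of a random double-stranded 16-mer DNA library in Tris/NaCl/DTT/glycerol buffer for 30 min at room temperature, then washed, crosslinked in 0.1% formaldehyde, proximity-ligated with BsaI/T4 ligase (1 h, 37 °C), PCR-amplified and sequenced on an Illumina NextSeq500. Binding signal is the read frequency of each hexamer for a given factor divided by its frequency in the tag-only sample.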

Assay [2] concerns the target T2, ETV3L (Homo sapiens, UniProt Q6ZN32 1-361).
T2 sequence: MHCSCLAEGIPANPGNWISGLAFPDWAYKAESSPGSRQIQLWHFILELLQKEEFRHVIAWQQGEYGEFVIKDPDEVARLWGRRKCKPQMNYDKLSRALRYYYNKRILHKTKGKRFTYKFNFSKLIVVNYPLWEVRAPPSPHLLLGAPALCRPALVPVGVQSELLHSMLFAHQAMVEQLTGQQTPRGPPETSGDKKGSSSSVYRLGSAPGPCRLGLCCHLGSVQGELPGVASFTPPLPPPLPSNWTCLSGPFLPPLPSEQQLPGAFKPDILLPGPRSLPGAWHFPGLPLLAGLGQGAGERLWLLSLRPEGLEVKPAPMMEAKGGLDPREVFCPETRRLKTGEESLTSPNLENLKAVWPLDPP
In short, it runs like this:
as §1

Assay [3] has as its target T3, ETS2 (Homo sapiens, UniProt P15036 1-469).
T3 sequence: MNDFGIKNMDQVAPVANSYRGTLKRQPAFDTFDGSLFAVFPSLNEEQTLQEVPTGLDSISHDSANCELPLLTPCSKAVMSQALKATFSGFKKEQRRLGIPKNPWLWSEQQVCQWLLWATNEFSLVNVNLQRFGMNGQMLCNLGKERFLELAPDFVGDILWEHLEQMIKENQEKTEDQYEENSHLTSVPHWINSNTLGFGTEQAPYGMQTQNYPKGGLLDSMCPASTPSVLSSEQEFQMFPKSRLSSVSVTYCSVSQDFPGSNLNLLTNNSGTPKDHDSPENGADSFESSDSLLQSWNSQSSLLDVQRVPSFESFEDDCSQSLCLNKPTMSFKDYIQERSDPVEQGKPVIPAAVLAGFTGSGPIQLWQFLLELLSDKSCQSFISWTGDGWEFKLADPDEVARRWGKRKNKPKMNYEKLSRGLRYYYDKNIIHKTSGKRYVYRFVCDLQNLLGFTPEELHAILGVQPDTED
In outline: as §1

For assay [4], the target named is T4, SPDEF (Homo sapiens, UniProt O95238 1-335).
T4 sequence: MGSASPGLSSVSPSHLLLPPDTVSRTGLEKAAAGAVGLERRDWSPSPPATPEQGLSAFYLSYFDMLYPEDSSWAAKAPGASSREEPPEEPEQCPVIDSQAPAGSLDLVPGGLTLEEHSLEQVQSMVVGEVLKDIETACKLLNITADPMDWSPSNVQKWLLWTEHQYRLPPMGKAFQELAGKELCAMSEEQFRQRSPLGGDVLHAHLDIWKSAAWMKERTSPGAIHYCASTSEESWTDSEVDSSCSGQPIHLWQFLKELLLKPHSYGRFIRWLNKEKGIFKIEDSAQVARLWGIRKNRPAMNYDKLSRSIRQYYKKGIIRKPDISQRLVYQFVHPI
In outline: as §1

Assay [5] has as its target T5, ETV7 (Homo sapiens, UniProt Q9Y603 1-341).
T5 sequence: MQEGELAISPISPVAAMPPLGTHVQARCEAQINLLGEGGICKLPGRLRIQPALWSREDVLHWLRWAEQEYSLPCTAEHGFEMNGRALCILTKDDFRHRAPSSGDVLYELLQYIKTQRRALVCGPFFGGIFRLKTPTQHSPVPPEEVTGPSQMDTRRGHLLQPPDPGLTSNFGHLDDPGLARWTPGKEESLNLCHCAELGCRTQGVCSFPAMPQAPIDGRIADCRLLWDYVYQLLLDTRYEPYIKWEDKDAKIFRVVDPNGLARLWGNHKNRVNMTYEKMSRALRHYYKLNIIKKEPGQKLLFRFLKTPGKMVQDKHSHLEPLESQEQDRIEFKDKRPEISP
In short, it runs like this: as §1

The target of assay [6] is T6, ELF5 (Homo sapiens, UniProt Q9UKW6-2 1-255).
T6 sequence: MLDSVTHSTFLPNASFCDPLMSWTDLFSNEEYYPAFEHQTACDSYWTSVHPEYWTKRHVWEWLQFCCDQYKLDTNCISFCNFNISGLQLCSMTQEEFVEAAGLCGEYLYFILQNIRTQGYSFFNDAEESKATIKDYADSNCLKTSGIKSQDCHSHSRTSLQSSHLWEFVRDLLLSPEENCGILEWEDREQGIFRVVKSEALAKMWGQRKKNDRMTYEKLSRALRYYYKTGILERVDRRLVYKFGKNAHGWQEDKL
In short, it runs like this: as §1

The target of assay [7] is T7, ETV3 (Homo sapiens, UniProt P41162-2 1-143).
T7 sequence: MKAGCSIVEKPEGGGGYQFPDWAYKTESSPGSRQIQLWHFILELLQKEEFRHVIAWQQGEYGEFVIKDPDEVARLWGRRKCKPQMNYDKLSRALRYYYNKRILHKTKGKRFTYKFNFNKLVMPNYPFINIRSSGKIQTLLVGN
In outline:
as §1

The target in assay [8] is ETV6 (Homo sapiens, UniProt P41212 1-452). In short, it runs like this:
as §1

Chain of ETV6 (P41212 whole entry): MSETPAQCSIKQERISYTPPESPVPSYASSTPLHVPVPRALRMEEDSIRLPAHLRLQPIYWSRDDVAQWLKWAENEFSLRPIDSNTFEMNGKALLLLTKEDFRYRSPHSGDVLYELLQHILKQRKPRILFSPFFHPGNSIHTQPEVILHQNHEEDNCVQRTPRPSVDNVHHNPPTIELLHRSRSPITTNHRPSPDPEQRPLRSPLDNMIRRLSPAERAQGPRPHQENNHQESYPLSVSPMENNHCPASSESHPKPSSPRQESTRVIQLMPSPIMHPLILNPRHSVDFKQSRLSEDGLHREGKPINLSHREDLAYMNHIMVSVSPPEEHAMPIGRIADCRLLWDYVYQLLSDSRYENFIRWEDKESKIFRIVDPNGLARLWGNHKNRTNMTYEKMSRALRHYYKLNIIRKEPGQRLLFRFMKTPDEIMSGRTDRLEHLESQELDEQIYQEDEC

For AATAAC, the binding signal is 1.33 fold enrichment (6-mer frequency, TF over GST control) in assay [1]; 1.22 fold enrichment (6-mer frequency, TF over GST control) in assay [2]; 1.27 fold enrichment (6-mer frequency, TF over GST control) in assay [3]; 1.21 fold enrichment (6-mer frequency, TF over GST control) in assay [4]; 1.25 fold enrichment (6-mer frequency, TF over GST control) in assay [5]; 1.31 fold enrichment (6-mer frequency, TF over GST control) in assay [6]. Moreover, the binding signal was 1.23 fold enrichment (6-mer frequency, TF over GST control) in assay [7] and 1.36 fold enrichment (6-mer frequency, TF over GST control) in assay [8].
For CTCACT, the binding signal in assay [1] was 1.45 fold enrichment (6-mer frequency, TF over GST control); in assay [2] it was 1.52 fold enrichment (6-mer frequency, TF over GST control); in assay [3], 1.6 fold enrichment (6-mer frequency, TF over GST control); in assay [4], 1.44 fold enrichment (6-mer frequency, TF over GST control); in assay [5], 1.56 fold enrichment (6-mer frequency, TF over GST control); in assay [6], 1.54 fold enrichment (6-mer frequency, TF over GST control). Besides, the binding signal in assay [7] is 1.5 fold enrichment (6-mer frequency, TF over GST control); in assay [8], 1.6 fold enrichment (6-mer frequency, TF over GST control).
Take CCGCAA: the binding signal is 1.19 fold enrichment (6-mer frequency, TF over GST control) in assay [1]; 1.23 fold enrichment (6-mer frequency, TF over GST control) in assay [2]; 1.47 fold enrichment (6-mer frequency, TF over GST control) in assay [3]; 1.36 fold enrichment (6-mer frequency, TF over GST control) in assay [4]; 1.32 fold enrichment (6-mer frequency, TF over GST control) in assay [5]; 1.39 fold enrichment (6-mer frequency, TF over GST control) in assay [6]. Moreover, the binding signal is 1.3 fold enrichment (6-mer frequency, TF over GST control) in assay [7] and 1.33 fold enrichment (6-mer frequency, TF over GST control) in assay [8].
As to CCACAT, the binding signal was 1.28 fold enrichment (6-mer frequency, TF over GST control) in assay [1]; 1.15 fold enrichment (6-mer frequency, TF over GST control) in assay [2]; 1.2 fold enrichment (6-mer frequency, TF over GST control) in assay [3]; 1.22 fold enrichment (6-mer frequency, TF over GST control) in assay [4]; 1.05 fold enrichment (6-mer frequency, TF over GST control) in assay [5]; 1.15 fold enrichment (6-mer frequency, TF over GST control) in assay [6]. Also, the binding signal in assay [7] is 1.17 fold enrichment (6-mer frequency, TF over GST control); in assay [8] it was 1.2 fold enrichment (6-mer frequency, TF over GST control).
In the case of ACCGCC, the binding signal in assay [1] is 1.21 fold enrichment (6-mer frequency, TF over GST control); in assay [2], 1.25 fold enrichment (6-mer frequency, TF over GST control); in assay [3], 1.24 fold enrichment (6-mer frequency, TF over GST control); in assay [4], 1.29 fold enrichment (6-mer frequency, TF over GST control); in assay [5] it was 1.21 fold enrichment (6-mer frequency, TF over GST control); in assay [6], 1.23 fold enrichment (6-mer frequency, TF over GST control). For the same sequence, the binding signal in assay [7] is 1.44 fold enrichment (6-mer frequency, TF over GST control); in assay [8] it was 1.26 fold enrichment (6-mer frequency, TF over GST control).
For the sequence AACAGG, the binding signal in assay [1] was 1.16 fold enrichment (6-mer frequency, TF over GST control); in assay [2] it was 1.15 fold enrichment (6-mer frequency, TF over GST control); in assay [3], 1.13 fold enrichment (6-mer frequency, TF over GST control); in assay [4], 1.31 fold enrichment (6-mer frequency, TF over GST control); in assay [5], 1.15 fold enrichment (6-mer frequency, TF over GST control); in assay [6], 1.24 fold enrichment (6-mer frequency, TF over GST control). Moreover, the binding signal was 1.25 fold enrichment (6-mer frequency, TF over GST control) in assay [7] and 1.29 fold enrichment (6-mer frequency, TF over GST control) in assay [8].
ACCTTC: the binding signal in assay [1] was 1.92 fold enrichment (6-mer frequency, TF over GST control); in assay [2], 1.75 fold enrichment (6-mer frequency, TF over GST control); in assay [3], 1.89 fold enrichment (6-mer frequency, TF over GST control); in assay [4], 2.02 fold enrichment (6-mer frequency, TF over GST control); in assay [5], 1.79 fold enrichment (6-mer frequency, TF over GST control); in assay [6], 2.19 fold enrichment (6-mer frequency, TF over GST control). In addition, the binding signal in assay [7] was 1.8 fold enrichment (6-mer frequency, TF over GST control); in assay [8], 1.96 fold enrichment (6-mer frequency, TF over GST control).
